D1 ag: human D1 receptor agonism; P21728; HEK293 T-REx D1 cells, calcium flux, agonist mode; activation, % at 2 µM; 360,000 compounds, 1% hits; note: 0% is about no effect
Target sequence (P21728 whole entry, looked up): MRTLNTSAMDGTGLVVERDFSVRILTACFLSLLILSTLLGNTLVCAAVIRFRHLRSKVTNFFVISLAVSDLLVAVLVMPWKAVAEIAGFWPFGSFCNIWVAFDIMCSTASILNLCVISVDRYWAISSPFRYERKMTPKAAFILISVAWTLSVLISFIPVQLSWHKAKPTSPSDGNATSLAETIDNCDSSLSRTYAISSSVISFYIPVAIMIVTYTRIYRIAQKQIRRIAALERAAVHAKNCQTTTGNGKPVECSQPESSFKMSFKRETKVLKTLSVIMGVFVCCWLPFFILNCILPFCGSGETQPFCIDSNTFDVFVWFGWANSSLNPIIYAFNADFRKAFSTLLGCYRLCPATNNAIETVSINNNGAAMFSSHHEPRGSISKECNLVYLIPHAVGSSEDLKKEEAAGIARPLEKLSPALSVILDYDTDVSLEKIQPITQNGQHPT
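Tetracycline-induced HEK293 TREx D1 cells, force-coupled to calcium signalling, were dye-loaded with a no-wash calcium kit. Compound was pin-added after a 10 s baseline. Fluorescence was read kinetically at 1 cycle/s for 180 s, with calcium rises flagged as agonism.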
TRHR ag: TRH receptor (human) agonism; 360,000 compounds, 0.18% hits; P34981; TRHR cells, calcium flux fluo-8, FDSS agonist mode; AID 493084; activation, % at 2 µM; note: 0% is about no effect
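In this calcium-flux screen, cells bearing human TRHR are dye-loaded with fluo-8, baselined for 10 cycles, then exposed to library compounds; positive kinetic calcium responses during the agonist phase mark hits, with TRH as control.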
TRHR PAM: allosteric enhancers of human TRH receptor | AID 493056 | P34981 | enhancement, % at 2 µM | 360,000 compounds, 0.66% hits | TRHR cells, fluo-8 calcium fluorescence, EC20 TRH enhancement; in the data active = enhancement above about 30%; note: 0% is about no effect
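TRHR-expressing cells loaded with fluo-8 calcium dye were read kinetically (ex 480/em 530) during compound addition, then stimulated with an EC20 of TRH (10 nM final). Enhancement of the Gq-mediated intracellular calcium response was scored.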
D1 antag: blocks dopamine activation of the human D1 receptor | 360,000 compounds, 3.2% hits | activity change, negative = inhibition, % at 10 µM | AID 504652 | HEK293 TREx D1 cells, calcium flux, dopamine EC80; hits give low values | P21728; in the data active = activity change below about -30%; note: % is set by controls: 0 for no effect and ±100 for the full control effect
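Antagonism measured as reduced calcium response to an EC80 dopamine addition following 180 s compound pre-read; cells were inducible HEK293 Trex D1 plated overnight at 30 C, read kinetically at 1 cycle/sec.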
D1 potentiator: human D1 dopamine receptor positive modulation. HEK293 TREx D1 cells, calcium flux, dopamine EC20 potentiation. potentiation, % at 10 µM. 360,000 compounds, 0.036% hits; in the data active = potentiation above about 30%; note: 0% is about no effect
Starred values were filed as active, the others as inactive. Rows were chosen to be rich in hits. Some 4.6% of all compounds tested hit in one or more screens of this group. Cut-off read from the data, not from the text of the source, unless noted: active = activation above about 30%; inactive = the rest.

COc1cc(-c2nnn(CC(=O)Nc3ccc(OC(F)(F)F)cc3)n2)cc(OC)c1OC was read as D1 ag 2, TRHR ag 3, TRHR PAM -27, D1 antag -32* and D1 potentiator -3.
Screening N/C(=N\OC(=O)Cc1cccs1)c1ccccc1 returned D1 ag 1, TRHR ag 0, TRHR PAM -2, D1 antag -38* and D1 potentiator -8.
`CCCn1nnc(NC(=O)/C=C/c2ccc(C(C)C)cc2)n1` gave D1 ag 38*, TRHR ag -1, TRHR PAM 3, D1 antag -19 and D1 potentiator -9.
`O=C(OC1CCOC1=O)c1cccc(S(=O)(=O)Nc2cccc(Cl)c2)c1` (stereo unspecified) gave D1 ag 11, TRHR ag 0, TRHR PAM 0, D1 antag -32* and D1 potentiator -4.
For O=C(Nc1nc2ccccc2[nH]1)c1cccc(F)c1 the results were D1 ag 1, TRHR ag 1, TRHR PAM -2, D1 antag 8 and D1 potentiator 6.
Screening CCCc1cc(C(=O)Nc2cccc3ccccc23)n(C)n1 returned D1 ag 3, TRHR ag -2, TRHR PAM 0, D1 antag -3 and D1 potentiator -3.
`Fc1cc(F)cc(Nc2nc(NC3CCCC3)nc(C3CO3)n2)c1` (stereo unspecified) gave D1 ag 74*, TRHR ag 4, TRHR PAM -9, D1 antag -37* and D1 potentiator -7.
Cc1ccccc1-n1nnnc1SCc1csc(-c2ccccc2)n1 was read as D1 ag 12, TRHR ag 1, TRHR PAM -5, D1 antag -35* and D1 potentiator -10.
Screening CCOC(=O)Cc1cc(-c2ccc(O)cc2)nc2ccc3ccccc3c12 returned D1 ag 6, TRHR ag 0, TRHR PAM 0, D1 antag -12 and D1 potentiator -6.
Screening O=C(Nc1ccccc1)N(CCCN1CCOCC1)Cc1ccccc1F returned D1 ag 2, TRHR ag 0, TRHR PAM -2, D1 antag -21 and D1 potentiator -1.
`COc1ccc(NC(=O)NCCN2CCN(c3cc(OC)ccc3OC)CC2)cc1` gave D1 ag 3, TRHR ag -1, TRHR PAM 3, D1 antag 3 and D1 potentiator 1.
O=[N+]([O-])c1ccc2nc(SCc3cn4ccccc4n3)[nH]c2c1 was read as D1 ag 3, TRHR ag 0, TRHR PAM -5, D1 antag -16 and D1 potentiator 0.
For COc1cccc(Nc2nnc(-c3cc4ccc(O)cc4oc3=O)s2)c1 the results were D1 ag 369*, TRHR ag 70*, TRHR PAM 5, D1 antag -28 and D1 potentiator 7.
COc1ccccc1NS(=O)(=O)c1cccc(C(=O)OCc2nc3ccccc3s2)c1 was read as D1 ag 8, TRHR ag 1, TRHR PAM -2, D1 antag -18 and D1 potentiator -1.
Screening CCOC(=O)c1ccc(NCc2ccc(N(C)C)cc2)cc1 returned D1 ag 5, TRHR ag -2, TRHR PAM 4, D1 antag -35* and D1 potentiator -11.
`CCCN(Cc1cc2cccc(C)c2[nH]c1=O)C(=O)c1cccc(Cl)c1` gave D1 ag -2, TRHR ag -1, TRHR PAM -9, D1 antag 8 and D1 potentiator -2.
For CN(C)c1ccc(C(CNS(=O)(=O)c2ccc(Br)cc2)N2CCOCC2)cc1 (stereo unspecified) the results were D1 ag 2, TRHR ag -1, TRHR PAM -4, D1 antag -4 and D1 potentiator 3.
For CS(=O)(=O)c1ccc(Cl)c(NC(=O)COC(=O)CNC(=O)c2ccccc2)c1 the results were D1 ag 4, TRHR ag 0, TRHR PAM -5, D1 antag 4 and D1 potentiator -2.
For COC(=O)c1ccc(NC(=O)Nc2ccc([N+](=O)[O-])cc2)cc1 the results were D1 ag 36*, TRHR ag 2, TRHR PAM -1, D1 antag -43* and D1 potentiator -7.

Screens: PubChem BioAssay, National Center for Advancing Translational Sciences (NCATS)
